TDP1 inh: TDP1 (human) enzyme inhibition. Potency, µM (series often up to 130 µM), for the others: at the top dose activity change, negative = inhibition, actives largely listed as inhibitors. 350,000 tested, 0.28% active. recombinant TDP1, AlphaScreen DNA substrate cleavage. AID 485290. Q9NUW8; also: potency is read from the fitted curve at half-maximal effect; % is scaled to controls: 0 for no effect and ±100 for the full control effect; nearly all actives have a fitted effect of over 40% in size
Target sequence (Q9NUW8 whole entry, looked up): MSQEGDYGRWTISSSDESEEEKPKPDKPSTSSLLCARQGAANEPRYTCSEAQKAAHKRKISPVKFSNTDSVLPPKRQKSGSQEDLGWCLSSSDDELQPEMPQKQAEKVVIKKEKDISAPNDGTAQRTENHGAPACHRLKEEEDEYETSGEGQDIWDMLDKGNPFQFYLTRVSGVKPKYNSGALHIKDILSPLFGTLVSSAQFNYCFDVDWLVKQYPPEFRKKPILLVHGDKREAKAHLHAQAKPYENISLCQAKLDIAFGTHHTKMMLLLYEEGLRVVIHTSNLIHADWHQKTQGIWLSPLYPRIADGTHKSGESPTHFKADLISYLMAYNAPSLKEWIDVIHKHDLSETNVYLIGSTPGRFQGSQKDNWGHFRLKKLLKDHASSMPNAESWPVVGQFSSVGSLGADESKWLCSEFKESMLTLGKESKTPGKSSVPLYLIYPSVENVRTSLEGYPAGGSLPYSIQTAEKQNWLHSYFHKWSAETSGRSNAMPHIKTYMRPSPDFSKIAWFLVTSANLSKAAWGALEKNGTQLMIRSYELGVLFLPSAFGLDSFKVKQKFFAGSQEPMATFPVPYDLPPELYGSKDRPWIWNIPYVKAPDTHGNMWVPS
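Tdp1 1 nM final; 15 min RT w/ cpd; substrate 15 nM, 5 min; beads 10 ug/ml, 10 min; AlphaScreen read. Neg ctrl: no enzyme.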
DT40 TDP1 no CPT: qHTS for Inhibitors of human tyrosyl-DNA phosphodiesterase 1 (TDP1): qHTS in cells in absence of CPT; DT40 Tdp1-/- hTDP1 cells, no CPT, ATP luminescence, 48 h; 420,000 tested, 15% active; Potency, µM (series often up to 46.2 µM), for inactives: at the top dose activity change, negative = growth inhibition, hits mostly inhibitors; AID 686978, 2013; also: potency is read from the fitted curve at half-maximal effect; % is scaled to controls: 0 for no effect and ±100 for the full control effect; nearly all actives have a fitted effect of over 55% in size
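Seeded 400 DT40-hTDP1 cells/well (vehicle DMSO, no 20 nM CPT); pinned compounds; ≥48 hr at 37 °C; CellTiter-Glo luminescence as viability measure.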
IL-1B inflam inh: blocks inflammasome-driven IL-1 beta release; THP-1 LPS/ATP IL-1B secretion, AlphaLISA, 16 h; stronger effect = lower value; activity change, % at 57.5 µM; 360,000 tested, 4.7% active; in the data active = activity change below about -50%; inconclusive = mostly about -30% to -49%; also: % is scaled to controls: 0 for no effect and ±100 for the full control effect
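THP-1 cells pretreated 1 hr with compounds (up to 57.5 uM final), then stimulated with LPS (250 ng/mL final) plus ATP (1.25 mM final); secreted IL-1B measured by AlphaLISA after 16 hr, decreased signal indicating inhibition.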
DT40 TDP1 CPT: growth inhibition of DT40 Tdp1-/-;hTDP1 cells with camptothecin (screen for TDP1 inhibitors) | Potency, µM (titrated, usually from 46.2 µM), without a hit: at the top dose activity change, negative = growth inhibition, usual class: inhibitors | AID 686979 | 420,000 tested, 12% active | chicken DT40 Tdp1-/-;hTDP1 cells + 20 nM CPT, ATP luminescence, 48 h; also: potency is read from the fitted curve at half-maximal effect; % is scaled to controls: 0 for no effect and ±100 for the full control effect; nearly all actives have a fitted effect of over 55% in size
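Cell growth measured by CellTiter-Glo luminescence after a minimum 48 h, 37 C compound exposure with 20 nM CPT in Tdp1-knockout DT40 cells stably expressing hTDP1, seeded 400/well; qHTS titration format.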
TGFb SMAD3 inh: blocks TGF-b signaling | HepG2 CAGA-GFP TGF-b/SMAD3 reporter, GFP fluorescence, 18 h; TGF-beta stimulated, 500 pg/mL final | Potency, µM (doses to about 46.1 µM), without a hit: top-dose activity, negative = inhibition, most hits filed as inhibitors | 410,000 tested, 1.2% active | AID 588855; also: potency is read from the fitted curve at half-maximal effect; % is scaled to controls: 0 for no effect and ±100 for the full control effect; nearly all actives have a fitted effect of over 65% in size
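Cell-based qHTS in HEPG2 carrying a CAGA-GFP Smad reporter; compounds added before 500 pg/mL final TGF-beta, 18 h incubation at 37 degrees C, GFP fluorescence quantified per cell by imaging cytometry.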
HepG2 viability: counter-screen for TGF-b inhibitors: cytotoxicity in HepG2 cells; HepG2 CAGA-GFP viability, ATP luminescence, 18 h; Potency, µM (titrated, usually from 46.1 µM), for the others: at the top dose activity change, negative = cytotoxicity, actives largely listed as cytotoxic; 410,000 tested, 0.76% active; also: potency is read from the fitted curve at half-maximal effect
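HepG2 CAGA-GFP cells (1000/well, DMEM with 1% FBS) received compound, then TGF-beta at 500 pg/mL final, and were incubated 18 hours at 37 degrees C. Viability was read by CellTiter-Glo luminescence. Media-only wells were set as complete cell-killing and DMSO as no toxicity.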
* hit, by the source's call; ? = inconclusive; . = no result shown; [ ] = dose if it differs, or a comment. Most compounds without a hit are left out; they make up all but 18% or so of the library. Unless noted, calls follow the shape of the dose curve; as a rule, active = well fitted curve in the direction sought with a large enough effect; inconclusive = small, poorly fitted or top-dose-only effect, or another doubt; inactive = no such curve, though single readings can be large; an effect the other way counts as inactive or inconclusive.

SMILES	TDP1 inh	DT40 TDP1 no CPT	IL-1B inflam inh	DT40 TDP1 CPT	TGFb SMAD3 inh	HepG2 viability
CN(C)c1ccc(/C=C(\C#N)c2ccccn2)cc1	3.0%	23.1µM*	-10.0	-28.5%	26.6%	-61.9%
Cc1c(C(=O)N2CCN(C)CC2)sc2ncnc(NCC3(c4ccccc4)CCOCC3)c12	.	-13.1%	.	-21.8%	.	.
O=C(Cc1ccc(O)cc1)NCCNC(=S)NCc1ccccc1	5.1%	-21.7%	.	17.4%	?	8.6%
NC(=O)C1CCN(CCS(=O)(=O)c2ccc(Cl)cc2)CC1	5.7%	?	-29.4	-12.0%	-1.2%	6.4%
CCC(C)(C)n1nnnc1CN(Cc1cc2cc(OC)ccc2[nH]c1=O)C1CCCC1	3.8%	?	-53.3*	?	-14.9%	-8.1%
C/C=C/C=C/C(=O)N1CC2(CC(c3cccc(NC(=O)/C=C/C)c3)=NO2)C[C@@H]1C(N)=O (stereo not given in full)	-2.4%	0.7%	-5.6	-6.6%	3.2%	11.2%
O=C(Nc1cccc(S(=O)(=O)N2CCOCC2)c1)c1ccc(Cl)c([N+](=O)[O-])c1	-22.6%	?	-98.7*	?	-25.7%	-8.9%
O=C(CSc1nc2ccccc2c2nc3ccccc3n12)NCc1ccco1	.	23.1µM*	-4.4	25.9µM*	-17.6%	-20.2%
Cc1cccc(CSc2ccc(S(=O)(=O)N3CCCC3)cn2)c1	-13.1%	-29.5%	16.3	-19.9%	?	-20.7%
CC(C)OCCCNc1ncnc2c1[nH]c1ccccc12	1.1%	14.1µM*	-93.0*	8.91µM*	-31.4%	-27.6%
CCCNC(=O)N1CCN(S(=O)(=O)c2ccc(C)c(C)c2)CC1	.	-16.7%	-4.9	-7.2%	-3.6%	-4.9%
CCn1cnc2c(=O)oc3ccc(S(=O)(=O)N4CCN(c5cc(C)ccc5C)CC4)cc3c21	7.5%	-21.1%	.	4.1%	4.4%	-7.0%
Cc1ccc(NC(=O)NC(=O)CN2CCCC2c2ccc3c(c2)OCCO3)cc1C (stereo not given)	2.0%	?	-13.0	29.1µM*	-14.9%	0.9%
CN(Cc1c(C(=O)N/N=C/c2cccs2)nnn1-c1nonc1N)c1ccccc1	4.0%	17.6%	-6.7	15.6%	0.7%	-0.7%
FC(F)(F)C(Cl)Br (stereo not given)	7.0%	-9.3%	.	-10.3%	.	.
C[C@H](O)CN(C)C	-1.2%	-18.8%	.	2.8%	.	.
CCN(C(=O)c1cc(Cl)ccc1OC)c1ccccc1C	-2.2%	20.6µM*	28.8	?	10.7%	9.0%
O=C(NNC(=O)c1cnccn1)c1ccc(Cl)cc1	9.0%	14.6µM*	23.1	?	12.1%	-12.0%
CCC(CC)C(=O)Nc1nnc(SCC(=O)N2CCN(c3ccccc3OC)CC2)s1	7.7%	20.6µM*	-14.6	20.6µM*	3.8%	-10.4%
CC(C)(C)C(c1nc2ccccc2[nH]1)n1c(-c2cccc(S(C)(=O)=O)c2)nc2ccccc21 (stereo not given)	.	13µM*	?	10.3µM*	.	.
CN(C)C(=O)[C@H]1C[C@H]1[C@@H](O)[C@H](CO)NC(=O)[C@H](COCc1ccccc1)NC(=O)OC(C)(C)C	.	-9.3%	21.9	-2.8%	?	-2.3%
CCn1cc(C(=O)NCCc2ccccc2)c(=O)c2cc(S(=O)(=O)N3CCOCC3)ccc21	-2.3%	-11.1%	.	-15.3%	6.5%	-14.4%
CC1(C)CC(NC(=O)c2ccncc2)CC(C)(C)N1O	1.8%	-2.3%	0.0	0.9%	6.9%	1.0%
CC(=O)c1c(C(C)=O)c(C)n(-c2cccc([N+](=O)[O-])c2)c1C	1.1%	0.2%	-4.9	-0.3%	11.5%	-18.3%
COc1ccc(CNc2ncnc3c2[nH]c2cc(OC)c(OC)cc23)cc1	.	?	-94.5*	?	-13.3%	-16.8%
SMILES	TDP1 inh	DT40 TDP1 no CPT	IL-1B inflam inh	DT40 TDP1 CPT	TGFb SMAD3 inh	HepG2 viability
CCOc1ccccc1NC(=O)c1c(NC(=O)COc2ccccc2)sc2c1CCCCC2	-4.8%[12.3 µM]	2.06µM*	.	2.06µM*	-0.1%	-15.1%
N#CCCn1cnc2c1NC=NC2Cl (stereo not given)	3.1%	.	.	.	.	.
CC(C)(C)c1ccc(OCCCC(=O)Nc2nnc(C3CC3)s2)cc1	.	10.3µM*	21.8	?	1.1%	-11.8%
CCOC(=O)c1[nH]c2ccc(Br)cc2c1NC(=O)CCN1CCCC(C)C1 (stereo not given)	6.3%	.	.	.	.	.
O=C(Nc1ncccc1O)c1ccc2ccccc2c1	2.6%	1.6%	46.6	-14.2%	9.2%	-11.1%
COc1cccc2sc(N(CCCN(C)C)C(=O)c3sc4ccccc4c3Cl)nc12	5.3%	18.4µM*	-66.9*	?	?	-78.8%
CCOC(=O)C1(C)CCCCCN1C(=O)c1ccc(OC)cc1 (stereo not given)	.	?	59.3	16.4µM*	7.1%	-0.9%
CCOc1cc(NC(=S)NCC2CCCO2)c(OCC)cc1NC(=O)c1ccccc1F (stereo not given)	6.1%	23.1µM*	-22.2	?	14.9%	1.1%
NS(=O)(=O)c1ccc(CCNCc2ccccc2OCc2ccc(F)cc2)cc1	.	20.6µM*	-89.6*	?	-21.1%	-49.7%
C=C1c2cccc(OC)c2O[C@H](C(=O)OCC)[C@@H]1CC(CC)CCCC (stereo not given in full)	?	?	22.2	?	?	-23.3%
CCc1ccc2oc(-c3ccc(OC)cc3)cc(=Nc3cccc(C(=O)O)c3)c2c1	3.4%	?	-66.2*	?	-4.3%	-16.9%
Cc1ccc(S(=O)(=O)N2C[C@]3(O)C[C@@H]4C(=O)N(c5ccccc5)C(=O)[C@@H]4C[C@]3(OC(=O)NCc3ccccc3)C2)cc1	.	-23.6%	1.6	-7.4%	3.6%	1.5%
COc1ccc(CCNC(=O)Cn2nnc(-c3ccc(C(F)(F)F)cc3)n2)cc1OC	4.5%	-23.6%	.	-1.0%	7.1%	-6.5%

Compound activity as filed in PubChem.
